Hits are enriched below; roughly 2.2% of the tested compounds scored in any of these assays.
TROY signal inh – inhibitors of TROY-dependent NF-kB signaling | Q293 LMP1-TROYcd NF-kB luciferase reporter, 4 h | inhibition, % at 10 µM | 360,000 compounds, 0.98% hits;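 active means compounds whose plate-normalised and pattern-corrected inhibition of the luciferase reporter signal at the single screening dose is 50% or more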
TWEAK-Fn14 inh – inhibitors of TWEAK-Fn14 interaction signaling; inhibition, % at 10 µM; TWEAK-stimulated Fn14 reporter cells, luciferase luminescence, 8 h; 360,000 compounds, 2% hits; AID 1159606; in the data active means inhibition above about 50%
LGR2 inh – blocks bursicon-induced cAMP signaling via Drosophila LGR2; HEK293 LGR2, CRE-luciferase, bursicon-stimulated, 4 h; 380,000 compounds, 0.35% hits; inhibition, % at 9.99 µM; AID 720647;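 active means drop in luminescence signal, shown as inhibition above about 50% in the replicate tests, limit read from the data, passing the limit was not always enough; inconclusive means probably only some replicates passing the limit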;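 further: agonist challenge used bursicon conditioned medium at about half maximal strength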
HSP90 inh – HSP90 refolding inhibition in rabbit reticulocyte lysate | 290,000 compounds, 0.91% hits | luciferase refolding luminescence, 3 h | inhibition, % at 5.6 µM;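 active means inhibition above the screen-wide mean plus 3 SD, computed separately per campaign, cut at about 16% in these data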;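 further: 0% = DMSO wells and 100% = 60 µM geldanamycin wells; inhibitors lower the luminescence because luciferase stays unfolded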
Active calls of the source: *.

For COc1ccc(CN2[C@@H](CO)[C@@H]3c4ccccc4N(C(=O)Nc4ccc(F)cc4)C[C@@H]32)cc1 the results were LGR2 inh 6.6.
For CCOC(=O)Cc1csc(NC(=O)c2c(O)c3ccccc3n(CC(C)C)c2=O)n1 the results were TROY signal inh 36.1, TWEAK-Fn14 inh 53.6*, LGR2 inh 14.5 and HSP90 inh 2.6.
COc1ccc2c(c1)/C(=C/c1cc(OC)c(OC)c(OC)c1)C(=O)N2 was read as TROY signal inh 27.1, TWEAK-Fn14 inh 56.9* and LGR2 inh 17.8.
`COc1ccc(Cn2c(=O)[nH]c3cc(C(=O)N4CCN(c5ccccc5OC)CC4)ccc3c2=O)cc1` gave TROY signal inh 31.2, TWEAK-Fn14 inh 52.6* and HSP90 inh -2.6.
Screening O=C1C=C(NCCc2cc(Br)c(O)c(Br)c2)C(=O)c2ncccc21 returned TROY signal inh 38.4, TWEAK-Fn14 inh 93.7* and LGR2 inh 74.0*.
`COc1ccc(O)c(/C=N/Nc2nc(Nc3ccccc3)nc(-n3nc(C)cc3C)n2)c1` gave TROY signal inh -28.4, TWEAK-Fn14 inh 59.7* and HSP90 inh 6.1.
For CCCCCn1c(NC(=O)c2ccco2)c(S(=O)(=O)c2ccc(C)cc2)c2nc3ccccc3nc21 the results were TROY signal inh 64.8*, TWEAK-Fn14 inh 66.8* and HSP90 inh 16.4*.
`Cc1cc(C)cc(NC(=O)c2cc(C)n(Cc3cccs3)c2C)c1` gave TROY signal inh -27.9, TWEAK-Fn14 inh -19.2, LGR2 inh -40.2 and HSP90 inh 2.7.
For C[C@H]1CN([C@@H](C)CO)C(=O)c2cc(NC(=O)c3ccncc3)ccc2O[C@H]1CN(C)Cc1ccc2c(c1)OCO2 the results were LGR2 inh 13.5.
Screening O=C(Nc1ccc(N2CCOCC2)cc1)c1nc2ccccc2s1 returned TROY signal inh 54.8*, TWEAK-Fn14 inh 40.3, LGR2 inh 29.3 and HSP90 inh -1.2.
Screening NC(=O)c1sc2nc3c(c(-c4cccs4)c2c1N)CCCCC3 returned TROY signal inh -6.4, TWEAK-Fn14 inh 76.0* and HSP90 inh -4.2.
Screening COC(=O)c1c(-c2ccsc2)sc2ccc(-c3cc(OC)c(OC)c(OC)c3)cc12 returned TROY signal inh 12.9, TWEAK-Fn14 inh 15.3 and LGR2 inh 13.6.
For COc1ccc(/C=N/NC(=O)c2nc(-c3ccccc3)cc(-c3ccccc3)n2)cc1 the results were TROY signal inh -22.3, TWEAK-Fn14 inh 29.6 and HSP90 inh -0.5.
C[C@H]1CN([C@@H](C)CO)C(=O)CCCn2cc(nn2)CO[C@@H]1CN(C)C(=O)CCC(F)(F)F was read as TROY signal inh -4.8, TWEAK-Fn14 inh 88.5* and LGR2 inh -3.5.
Screening O[C@@H]1[C@@H](O)C=C2CCN3Cc4cc5c(cc4[C@H]1C23)OCO5 (stereo not given in full) returned TROY signal inh 67.8*, TWEAK-Fn14 inh 75.0* and LGR2 inh 88.2*.
For CCOc1cccc2sc(N(CCCN(C)C)C(=O)c3ccc(C(=O)c4ccccc4)cc3)nc12 the results were TROY signal inh -22.1, TWEAK-Fn14 inh 92.2*, LGR2 inh 1.6 and HSP90 inh 5.0.
For O=C(NCCc1ccc(F)cc1)NC12CC3CC(CC(C3)C1)C2 the results were TROY signal inh 19.5, TWEAK-Fn14 inh -25.2, LGR2 inh -81.5 and HSP90 inh -1.6.
`CC(C)(C)c1cc(CCC(=O)NCCc2ccccn2)cc(C(C)(C)C)c1O` gave TROY signal inh -17.9, TWEAK-Fn14 inh 8.8, LGR2 inh -27.0 and HSP90 inh -2.1.
For CCc1cccc(NC(=S)Nc2cccc3ccccc23)c1 the results were TROY signal inh 52.2*, TWEAK-Fn14 inh 6.2, LGR2 inh -46.9 and HSP90 inh 7.0.
`Cc1ccc(S(=O)(=O)C2(C(=O)N3CCN(c4ccccc4F)CC3)CC2)cc1` gave TROY signal inh 5.7, TWEAK-Fn14 inh 65.9*, LGR2 inh 17.0 and HSP90 inh 2.4.
For O=C(Cc1ccncc1)NCC[C@H]1CC[C@@H](NC(=O)Nc2ccc(Cl)cc2)[C@H](CO)O1 the results were LGR2 inh -6.1.
`CC1(C(=O)Nc2cccc(C#N)c2)CCN1C(=O)Cc1ccc(-c2ccccc2)cc1` (stereo not given) gave TROY signal inh 22.8, TWEAK-Fn14 inh 57.0* and LGR2 inh 10.4.
`O=C(CC1CC1)Nc1ccc2c(c1)[C@@H]1C[C@H](CC(=O)N3CCc4ccccc4C3)O[C@H](CO)[C@@H]1O2` gave LGR2 inh -9.3.
N#CCC(=O)NNC(=S)Nc1ccccc1C(F)(F)F was read as TROY signal inh 16.4, TWEAK-Fn14 inh 64.7*, LGR2 inh 26.1 and HSP90 inh 3.8.
Screening O=C(C[C@H]1C=C[C@H](NC(=O)C2CC2)[C@@H](CO)O1)NCc1ccccc1Cl returned LGR2 inh -0.3.
For CCCNC(=O)c1n[nH]c2c1CC(C(C)(C)CC)CC2 (stereo not given) the results were TROY signal inh 4.8 and TWEAK-Fn14 inh -0.6.
`NC(=O)c1ccsc1NC(=O)COC(=O)Cc1c[nH]c2ccccc12` gave TROY signal inh 8.7, TWEAK-Fn14 inh 22.6 and LGR2 inh -2.7.
Cn1c(C(=O)Nc2ccc3c(c2)OCCO3)cc2c(=O)n(C)c3ccccc3c21 was read as TROY signal inh 21.7, TWEAK-Fn14 inh 64.9*, LGR2 inh 2.4 and HSP90 inh 2.5.
For Cc1ccccc1S(=O)(=O)N[C@H]1CC[C@H](CCn2cc(-c3ccc(F)cc3)nn2)O[C@@H]1CO the results were LGR2 inh 0.3.
For O=C(O)CCC(=O)NNC(=O)CCCOc1ccc(Cl)cc1Cl the results were TROY signal inh -5.6, TWEAK-Fn14 inh 97.2*, LGR2 inh 17.6 and HSP90 inh 6.6.
`O=C(c1ccc(Br)cc1)C(CN1CCOCC1)c1ccccc1` (stereo not given) gave TROY signal inh -0.3, TWEAK-Fn14 inh 57.7*, LGR2 inh 15.6 and HSP90 inh -1.3.
O=C(CSc1nc2ccccc2o1)Nc1nc2ccc(Br)cc2s1 was read as TROY signal inh 5.1, TWEAK-Fn14 inh -28.9 and HSP90 inh 0.7.
`Cc1ccc(NC(=O)Cn2ncc(Cl)c(Cl)c2=O)cc1S(=O)(=O)N1CCCCC1` gave TROY signal inh 84.3*, TWEAK-Fn14 inh 85.8* and LGR2 inh 6.4.
Screening C[C@@H]1CCCCO[C@H](CN(C)S(=O)(=O)c2cccs2)[C@@H](C)CN([C@@H](C)CO)C(=O)c2cc(NC(=O)C3CCCCC3)ccc2O1 returned LGR2 inh 24.2.
For Cc1cc(C(=O)Nc2ccc(Cl)cc2)c(C)n1Cc1cccs1 the results were TROY signal inh 50.8*, TWEAK-Fn14 inh 59.9*, LGR2 inh -16.3 and HSP90 inh 16.4*.
For Cc1ccc(NC(=O)c2cccc(S(=O)(=O)N(C)c3ccccc3)c2)cc1S(=O)(=O)N1CCOCC1 the results were TROY signal inh 19.5, TWEAK-Fn14 inh 53.6*, LGR2 inh 3.9 and HSP90 inh -2.7.
Screening Cc1cc(C(=O)COc2ccc(C#N)cc2)c(C)n1-c1ccc2c(c1)OCO2 returned TROY signal inh 0.7, TWEAK-Fn14 inh 88.6*, LGR2 inh -9.2 and HSP90 inh -4.1.
COc1ccc(OC)c(-c2cc(C3CCN(c4cc(Cl)nc(N)n4)CC3)[nH]n2)c1 was read as TROY signal inh 53.2*, TWEAK-Fn14 inh 66.9* and HSP90 inh 0.6.
